Structures are written as SMILES. Records with an inconclusive call do not appear. A call without a number means that no potency is given here. Activity calls are given as the source filed them. Calls come from the whole dose curve; as a rule, active = well fitted inhibition curve with a large enough effect; inconclusive = small, poorly fitted or top-dose-only effect; inactive = flat fitted curve, though single readings scatter.

For 10 compounds, Potency results are on record in PubChem BioAssay (NCATS).
Potency is the fitted concentration of half-maximal effect.

This assay relates to W2. Description: qHTS profiling for inhibitors of Plasmodium falciparum proliferation (AID 504749). Note: nearly all actives have a fitted effect of over 60% in size. The settings on record: P. falciparum in erythrocytes, SYBR Green DNA, 72 h; series mostly up to 28.7 µM. An excerpt: NIH National Institute of Allergy and Infectious Diseases [NIAID] NIH Chemical Genomics Center [NCGC] MLPCN Grant: None Assay Provider: Xinzhuan Su, NIAID NCGC Assay Overview: Plasmodium falciparum is a virulent malarial parasite that kills 1-2 million people worldwide each year. Transmitted by mosquitoes, the sporozoite form of the parasite enters the blood stream to infect hepatocytes, where they become merozoites that infect red blood cells (erythrocytes). Within erythrocytes, merozoites begin a […] cycle of growth and division, after which the parasite is released to infect new red blood cells. Gametocytes, which form within erythrocytes as well, circulate in the bloodstream and are ingested by the mosquito, thereby completing the life cycle. To profile malarial isolates for differential chemical responses and to identify inhibitors of malarial growth, an assay that measures P. falciparum growth and replication within erythrocytes was employed. This assay uses a DNA binding fluorescent dye (SYBR Green) to detect parasite DNA following cell lysis. Because mature erythrocytes lack DNA, only Plasmodium-derived DNA is detected.
NCGC Assay Protocol Summary: The SYBR Green viability assay was adapted from a method described previously (Plouffe et al., 2008). For screening 3 ul culture medium was dispensed into 1536 well black clear bottom plates (Aurora Biotechnologies) using a Multidrop Combi (Thermo Fisher Scientific Inc.), 23 nL compounds in DMSO were added by a pin tool (Kalypsys), and 5 ul of erythrocytes infected with P. falciparum (0.3% parasitemia, 2.5% hematocrit final concentration) were added. The plates were incubated at 37 C in a humidified incubator in 5% CO2 for 72 h, and 2 ul lysis buffer (20 mM Tris HCl, 10 mM EDTA, 0.16% saponin, 1.6% triton X, 10X SYBR Green I supplied as 10,000X […] by Invitrogen) was added to each well. The plates were mixed for 25 sec with gentle shaking and incubated overnight at room temperature in the dark. The following morning, fluorescence intensity at 485(14) nm excitation and 535(25) nm emission wavelengths was measured on an EnVision (Perkin Elmer) plate reader. Plate reads were normalized relative to the control inhibitor (0.29 uM artemisinin) and vehicle (DMSO) wells present on each plate and then corrected by an algorithm using vehicle-only control plates at the beginning and end of the compound plate stack.
For `C/C=C1\C2C=C(C)CC1(N)c1ccc(=O)[nH]c1C2` (stereo not given), the Potency entry is “inactive”.

As to `CN1CCN(CCC=C2c3ccccc3Sc3ccc(S(=O)(=O)N(C)C)cc32)CC1`, the Potency is 6.01 µM (active).

For the compound `CC(C)(O)c1ccccc1CC[C@H](SCC1(CC(=O)O)CC1)c1cccc(/C=C/c2ccc3ccc(Cl)cc3n2)c1`, the Potency result was “inactive”.

As to `CC(=O)[C@H]1CC[C@H]2C3CC=C4C[C@@H](O)CC[C@]4(C)C3CC[C@]12C` (stereo not given in full), the Potency result was “inactive”.

As for `C[C@@H](C(=O)O)c1ccc(-c2ccccc2)c(F)c1`, the Potency entry is “inactive”.

For the compound `O=C1c2cccc3c2[C@@H](CCC3)CN1[C@@H]1CN2CCC1CC2`, the Potency is 6.75 µM (active).

Turning to `O=C(CC1NCCC[C@H]1O)Cn1cnc2cc(Br)c(Cl)cc2c1=O` (stereo not given in full), the Potency is 0.675 µM (active).

For the compound `CCCCC(=O)N(Cc1ccc(-c2ccccc2-c2nn[nH]n2)cc1)C(C(=O)O)C(C)C` (stereo not given), the Potency was 15.1 µM (active).

In the case of `CC(C)C[C@@H](NC(=O)[C@H](Cc1ccccc1)NC(=O)c1cnccn1)B(O)O`, the Potency is 0.0757 µM (active).

Take `COC(=O)[C@@H]1[C@@H]2C[C@H]3c4[nH]c5ccccc5c4CCN3C[C@@H]2CC[C@@H]1O`: the Potency result was “inactive”.
